# High-throughput results from PubChem.
# GLD-1 TGE inh: GLD-1-TGE RNA interaction inhibition (C. elegans) | Q17339 | purified GLD-1 + fluorescein TGE RNA, fluorescence polarization | inhibition, % at 5.96 µM | hit rate 0.44% among 320,000;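 active = percent inhibition above a per-plate cutoff, the plate mean of test compounds plus 3 SD, cut at about 30% in these data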;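 note: 0% = DMSO wells with GLD-1 and probe and 100% = wells lacking GLD-1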
# MCL1-BIM inh: disrupts human MCL1 binding to BIM-BH3 peptide | Q07820 | GST-MCL1 / FITC-Bim-BH3 fluorescence polarization | inhibition, % at 10.9 µM | hit rate 0.68% among 320,000;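 active = inhibition above the mean inhibition of all tested compounds plus 3 SD, set per campaign, cut at about 40% in these data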;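 note: 0% = DMSO wells and 100% = unlabeled Bim-BH3 peptide control; higher means more loss of mP so more displacement of Bim peptide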
# BCLXL inh: inhibitors of human Bcl-xL. GST-Bcl-xL / FITC-Bim BH3 peptide fluorescence polarization. hit rate 0.7% among 320,000. Q07817. inhibition, % at 10.9 µM;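 active = inhibition above the mean of all tested compounds plus 3 SD, cutoff set per campaign, cut at about 30% in these data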;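 note: 0% = DMSO wells and 100% = unlabeled Bim-BH3 peptide competitor; inhibitors lower millipolarization by displacing the labeled peptide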
# Target sequence (Q07817 whole entry, looked up): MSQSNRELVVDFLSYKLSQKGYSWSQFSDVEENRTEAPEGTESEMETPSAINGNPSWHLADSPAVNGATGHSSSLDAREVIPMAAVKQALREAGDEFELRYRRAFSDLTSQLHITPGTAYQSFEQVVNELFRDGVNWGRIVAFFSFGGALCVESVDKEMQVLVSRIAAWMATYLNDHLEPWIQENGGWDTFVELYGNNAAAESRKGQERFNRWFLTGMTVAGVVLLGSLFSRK
# eLon inh: inhibitors of E. coli Lon protease | purified E. coli Lon protease, fluorescence polarization | inhibition, % at 7.94 µM | hit rate 0.42% among 360,000; in the data active = inhibition above about 13%, passing the limit was not always enough;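 note: 0% = enzyme with probe and DMSO and 100% = no enzyme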
# MEX-5 binding: C. elegans MEX-5 TCR-2 RNA binding activity | Q9XUB2 | MEX-5/FITC-TCR2 RNA binding, fluorescence polarization; active compounds read low | activity score (negative = inhibition of binding), % at 10 µM | hit rate 0.38% among 300,000 | AID 1832;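 active = inhibition past about -25% in most replicates, and total fluorescence under double the plate's negative control median, limit read from the data; inconclusive = replicates evenly split on the limit, or fluorescence at least double controls; inactive = too little inhibition in most replicates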;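 note: 0% = DMSO and -100% = 5 µM competing unlabeled TCR2 RNA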
# EBV gp42 inh: EBV gp42 inhibition | Q1HVG2 | Fluorescence polarization binding assay, mP read-out | inhibition, % (tested at 21.74 µM) | hit rate 0.42% among 220,000; in the data active = inhibition above about 50%
# Target sequence (Q1HVG2 whole entry, looked up): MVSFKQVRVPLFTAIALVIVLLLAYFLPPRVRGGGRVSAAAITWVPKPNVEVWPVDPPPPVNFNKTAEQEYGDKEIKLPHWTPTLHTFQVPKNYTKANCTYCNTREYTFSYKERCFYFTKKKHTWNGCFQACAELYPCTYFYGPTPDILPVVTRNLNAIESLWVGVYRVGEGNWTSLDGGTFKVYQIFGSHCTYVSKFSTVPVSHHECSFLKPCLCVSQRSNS
# E coli Lon conf: confirmation of E. coli Lon protease inhibitors. shares compounds with eLon inh. purified E. coli Lon, fluorescence polarization. inhibition, % at 7.94 µM. hit rate 31% among 1,400. AID 602230; in the data active = inhibition above about 16%;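 note: 0% = enzyme with probe and DMSO and 100% = no enzyme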
# * marks the source's active call; other numbers are inactive results; u = inconclusive; x = no result shown; + = active, no number. Only some compounds are listed: those with a hit (about 1.5% of all), similar ones and a draw of the others.
SMILES,GLD-1 TGE inh,MCL1-BIM inh,BCLXL inh,eLon inh,MEX-5 binding,EBV gp42 inh,E coli Lon conf
O=c1c2cc([N+](=O)[O-])ccc2nc2n1CCCC2,-4,4,0,19*,0,x,-6
Cc1ccc(-c2csc3nc(C)n(-n4cccc4)c(=O)c23)o1,2,5,6,21*,-1,0,-1
CC(=O)C1=C(O)C(=O)N(c2ccc(Br)cn2)C1c1ccc(F)cc1 (centres undefined),-2,-1,3,28*,0,-11,1
COc1ccc(C2=Nc3ccccc3NC(=O)C2N(C(=O)c2ccnc3ccccc23)c2ccccc2)cc1 (centres undefined),x,x,x,3,x,x,x
CC1C2(C)OC(=N)C(C#N)(C(C)O2)C1(C#N)C#N (centres undefined),25,48*,52*,22*,-30*,11,35*
CCOc1ccc2nc(N3C(=O)CNC3=S)sc2c1,6,-3,2,-9,1,5,x
COc1ccc(/C=N/Nc2nonc2N)cc1,1,3,4,9,1,-12,x
Cc1ccc(C(=O)N2CCN(S(=O)(=O)c3sc(C(=O)O)c(C)c3C(=O)O)CC2)s1,-3,13,8,-8,x,x,x
Cc1cc(C)cc(C(=O)N/N=C/c2ccoc2)c1,-3,1,5,-15,1,x,x
O=C(COc1ccc(F)cc1)NNC(=O)Cn1ccc(C(F)(F)F)n1,6,x,x,-10,x,x,x
CCOC(=O)c1cc(S(=O)(=O)Nc2ccc(F)cc2F)cn1C,-3,4,6,-3,-4,x,x
Cc1cccc(Cl)c1NC(=O)N1CCCN(c2ncccc2[N+](=O)[O-])CC1,4,3,2,25*,-1,9,-8
CC1CN(Cc2csc(-c3ccc(Cl)cc3)n2)CC(C)O1 (centres undefined),9,5,3,15*,-1,-4,-7
C[C@@H]1CN([C@@H](C)CO)C(=O)c2cc(Br)cnc2O[C@H]1CN(C)C(=O)Nc1ccccc1,x,x,x,-3,x,x,x
O=C(C/C=N\OCc1ccc([N+](=O)[O-])cc1)Nc1ccc(Br)cc1,9,4,1,17*,-1,15,-2
O=C(Nc1ccccc1C(=O)N1CCN(Cc2ccccc2)CC1)c1ccc(F)cc1,1,9,3,22*,-2,x,-1
CN(CC(=O)Nc1ccc(F)cc1)C(=O)CNC(=O)C1CCCCC1,3,2,6,-18,x,x,x
COc1cc2c(C(=O)N(C)c3ccc(F)cc3)cn(C)c(=O)c2cc1OC,3,-5,1,2,2,x,x
Cc1ccc(-c2csc3nc(C)n(N)c(=O)c23)cc1,0,3,15,2,2,2,x
COc1ccc(OC)c(S(=O)(=O)N2CCC(C(=O)NCC3CCCO3)CC2)c1 (centres undefined),5,0,-1,32*,-1,-3,15
COc1cccc2c1C(=O)c1c(O)c3c(c(O)c1C2=O)CC(O)(C(C)=O)CC3OC1CC(O)C(O)C(C)O1 (centres undefined),x,x,x,+,x,x,+
Cc1ccc(NC(=O)COC(=O)c2ccc(Br)o2)cc1S(=O)(=O)N1CCCCC1,3,1,2,23*,x,x,20*
O=C(O)CC1(c2ccc(F)cc2)C2CC3CC(C2)CC1C3 (centres undefined),2,5,3,10,0,x,x
CC1=NN(C(N)=S)C(=O)C1N=Nc1ccccc1O (centres undefined),-8,12,13,19*,5,x,26*
O=C(O)CN1C(=O)c2ccc(C(=O)c3ccccc3)cc2C1=O,7,1,6,27*,4,x,-3
SMILES,GLD-1 TGE inh,MCL1-BIM inh,BCLXL inh,eLon inh,MEX-5 binding,EBV gp42 inh,E coli Lon conf
Cc1ccccc1-c1cc(=O)c2c(O)cccc2o1,1,3,5,-4,1,-21,x
CC(C)CCCNc1nc(N2CCOCC2)nc(N2CCOCC2)n1,5,2,2,84*,-2,4,2
O=C(c1[nH]ncc1-c1ccccc1)C1CO1 (centres undefined),4,3,2,50*,-3,-14,21*
CC1CCCCC1NC(=O)CN1C(=O)c2cccc(N)c2C1=O (centres undefined),x,x,x,17*,-8,79*,26*
c1ccc(Cn2cnc3ccccc32)cc1,3,2,3,-5,x,-20,x
O=C(Nc1ccc(Nc2ccncc2)cc1)c1ccc([N+](=O)[O-])cc1,-5,6,4,0,-6,-12,x
CCN1C(=O)[C@@H]2[C@@H](c3ccc(SC4CCCCC4)cc3)N3CCC[C@@]3(C(=O)OC)[C@@H]2C1=O,-2,3,8,-3,10,x,x
Cc1ccc(S(=O)(=O)N2CCCCC2)cc1NC(=O)COC(=O)C1=COCCO1,9,-2,-2,2,2,2,x
CN1CCN(C(=O)c2cc3sc4ccccc4c3s2)CC1,-2,-1,2,5,1,-11,x
C[C@H](CO)N1C[C@H](C)[C@H](CN(C)C(=O)Cc2cccnc2)Oc2ncc(Br)cc2C1=O,x,x,x,-2,x,x,x
COc1ccc(NC(=O)Nc2sc(NS(=O)(=O)c3ccccc3)nc2C)cc1,-3,22,9,14*,1,-6,-3
CCCCC1OC2(C)OC(=N)C1(C#N)C(C#N)(C#N)C2c1ccccc1 (centres undefined),23,11,21,29*,x,9,11
CCN(CC)CCCNc1ccc2ncn3c4ccc(O)cc4c(=O)c1c23,x,x,x,+,x,x,+
Cc1cccc(NC(=O)C2CCCN(S(=O)(=O)c3c(C)nn(C)c3C)C2)n1 (centres undefined),9,2,0,12*,-1,-2,-9
O=C1c2cccc3c([N+](=O)[O-])ccc(c23)C(=O)N1Cc1cccnc1,x,x,x,51*,-15,123*,75*
CCCn1c(=S)[nH]c2cc(C(=O)N3CCN(C)CC3)ccc2c1=O,x,x,x,14*,x,x,2
O=C(Nc1nc2c(F)cc(F)cc2s1)C1CC(=O)N(Cc2ccco2)C1 (centres undefined),5,13,9,-8,2,12,x
CCOC(=O)C1=C(CC)OC(N)=C(C#N)C1c1ccc(OC)cc1OC (centres undefined),5,8,6,-4,-2,9,x
Cc1[nH]c2ccccc2c1/C=N/NC(=O)c1cccc(F)c1,-1,13,4,31*,3,-12,7
CC(NC(=O)c1ccco1)C1CCCO1 (centres undefined),6,3,6,-2,2,-9,x
O=C(NCc1ccccc1)C1=C[C@@H](C2CCCCC2)C[C@@H](OCCCCO)O1,6,-5,0,-12,0,x,x
O=C(c1[nH]ncc1-c1cccc(Br)c1)C1CO1 (centres undefined),6,1,3,1,2,-13,x
